Screening results as filed in PubChem.
SMN2 splice enh: increases expression of the SMN2 splice variant | Potency, µM (series often up to 46.1 µM), inactives show at the top dose activity change, positive = activation, actives largely listed as activators | AID 1458 | HEK293 SMN2-luciferase splicing reporter, luminescence, 30-36 h | actives 2.8% (n = 210,000); further: % of control where 0% means no effect; nearly all actives have a fitted effect of over 55% in size
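HEK293 cells carry an SMN2 minigene-luciferase reporter in which exon 7 inclusion puts luciferase in frame. Cells were seeded at 2000 cells/well, attached for 10-12 hours, then exposed to compounds for 30-36 hours at 37C before ONE-Glo luminescence.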
Rab9 prom act: Rab9 promoter activation. Huh7 Rab9 promoter-luciferase reporter, luminescence, 24 h. Potency, µM (doses to about 9.22 µM), inactives show at the highest dose activation, negative = inhibition, hits mostly activators. actives 2.8% (n = 320,000). AID 485297; further: % of control where 0% means no effect; nearly all actives have a fitted effect of over 60% in size
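Huh7 cells stably carrying Rab9 promoter–luciferase reporter, plated 1500 cells/well, compound added after 2 h and incubated 24 h at 37 °C; luciferase luminescence then read after 10 min with detection reagent.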
FLuc modulator: inhibits or activates purified firefly luciferase, miR-21 counter-screen; AID 588342; Potency, µM (doses to about 57.5 µM), without a hit: top-dose activity change, negative = inhibition, most hits filed as inhibitors; actives 6.9% (n = 360,000); purified FLuc, Km substrates, luminescence inhibition; P08659;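 further: plate controls were vehicle for no effect and reference inhibitor for full effect; nearly all actives have a fitted effect of over 55% in size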
Target sequence (P08659 whole entry, looked up): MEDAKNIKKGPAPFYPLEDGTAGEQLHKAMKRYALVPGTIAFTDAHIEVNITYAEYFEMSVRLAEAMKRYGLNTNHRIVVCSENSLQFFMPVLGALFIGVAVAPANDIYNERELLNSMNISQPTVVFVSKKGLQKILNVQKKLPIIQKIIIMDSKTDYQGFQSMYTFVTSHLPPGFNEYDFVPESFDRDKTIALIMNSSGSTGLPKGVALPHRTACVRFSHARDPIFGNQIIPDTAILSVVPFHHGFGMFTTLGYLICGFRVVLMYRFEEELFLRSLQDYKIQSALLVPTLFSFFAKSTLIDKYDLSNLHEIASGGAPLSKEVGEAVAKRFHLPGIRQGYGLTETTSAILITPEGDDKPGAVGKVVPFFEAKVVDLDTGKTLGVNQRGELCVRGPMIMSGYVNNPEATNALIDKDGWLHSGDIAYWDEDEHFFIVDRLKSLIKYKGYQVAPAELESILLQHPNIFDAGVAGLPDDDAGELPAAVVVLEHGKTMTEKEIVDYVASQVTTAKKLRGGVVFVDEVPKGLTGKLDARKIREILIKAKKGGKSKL
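Purified P. pyralis luciferase, 10 nM final, with Km-level 10 uM D-luciferin and 10 uM ATP in 50 mM Tris acetate pH 7.5, 10 mM Mg acetate, 0.01% Tween-20, 0.05% BSA; 6-point qHTS titration about 60 µM downward; luminescence read.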
NPC1 promoter act: activates the NPC1 promoter | AID 485313 | actives 2.4% (n = 320,000) | Huh7 NPC1 promoter luciferase reporter, 24 h | Potency, µM (series often up to 9.22 µM), without a hit: at the highest dose activation, actives largely listed as activators; further: % of control where 0% means no effect; nearly all actives have a fitted effect of over 60% in size
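Huh7 reporter cells (NPC1 promoter driving luciferase) are dosed with compound for 24 h at 37 °C, 5% CO2; luciferase detection reagent is then added and luminescence measured after 10 min at ambient temperature.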
ELG1 repair inh: ELG1-dependent DNA repair inhibition | actives 2.3% (n = 330,000) | AID 504467 | HEK293T ELG1-luciferase reporter, luminescence, 16 h; DNA damage induced by 5-fluorouridine | Potency, µM (top dose mostly 46.1 µM), inactives show at the top dose activity change, negative = inhibition, most hits filed as inhibitors; further: on the % scale 0 is the no-effect control and ±100 the full control effect; nearly all actives have a fitted effect of over 55% in size
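Step one: seed 2,000 cells per well. Step two: pin-transfer compound or DMSO alongside 5-fluorouridine. Step three: incubate 16 hr, 37 °C, 5% CO2. Step four: add ONE-Glo, wait 30 min, read luminescence.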
ELG1 genotoxic: inducers of genotoxicity in HEK293T ELG1-luciferase cells. HEK293T ELG1-luciferase reporter, luminescence, 16 h. Potency, µM (highest dose often 46 µM), for the others: at the highest dose activity change, positive = activation, most hits filed as activators. AID 504466. actives 1.3% (n = 330,000); further: % of control where 0% means no effect; nearly all actives have a fitted effect of over 60% in size
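Step 1: seed 2,000 HEK293T ELG1-luciferase cells per well. Step 2: add compound or DMSO, incubate 16 hr at 37 °C. Step 3: ONE-Glo, 30 min at room temperature, read luminescence.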
Active calls of the source: *; ? = inconclusive; . = no result given; [ ] = remark or other dose. Compounds with a hit are over-represented: about 9.3% of the library has one in this group of screens. The call rests on the fitted dose curve; in most records, active means well fitted curve in the direction sought with a large enough effect; inconclusive means small, poorly fitted or top-dose-only effect, or another doubt; inactive means no such curve, though single readings can be large; an effect the other way counts as inactive or inconclusive. Potency means the concentration at half of the fitted maximal effect.

SMILES	SMN2 splice enh	Rab9 prom act	FLuc modulator	NPC1 promoter act	ELG1 repair inh	ELG1 genotoxic
Nc1ccc(-c2nc3ccccc3[nH]2)cc1	4.47µM*	0.447µM*	9.53µM*	1.58µM*	?	2.91µM*
O=C(OCC(=O)c1ccc(Cl)s1)c1ccccn1	4.9%	0.0%	7.57µM*	0.1%	?	-1.1%
O=C(O)CNC(=O)/C=C/c1ccc(Cl)cc1Cl	-5.1%	5.6%	23.9µM*	-2.9%	17.2%	-6.5%
Cc1sc(NC(=O)c2cc(-c3ccccc3)nc3ccccc23)c(C(N)=O)c1C	-12.1%	-0.7%	2.8%	2.0%	5.8µM*	-10.1%
Cc1cc(=O)n(Cc2ccc(OC(C)C)cc2)c(=S)[nH]1	1.6%	-0.2%	2.9%	1.4%	-1.0%	-2.3%
O=C1c2cccnc2-c2ncccc21	6.7%	6.7%	-0.9%	2.5%	18.8%	3.7%
CCN(CC)c1ccc(/C=N/n2c(=S)[nH]nc(C)c2=O)cc1	.	10.8%	15.1µM*	10.9%	?	-1.0%
CCN(CC(=O)Nc1ccc(NC(C)=O)cc1)C(=O)c1cc(C)on1	.	1.1%	5.8%	-1.2%	7.3%	-4.5%
COc1ccccc1NC(=O)c1cc2ccc3cccnc3c2[nH]1	.	.	2.69µM*	.	.	.
Cc1ccc(NC(=O)c2ccco2)cc1C	15.8µM*	3.98µM*	9.53µM*	2.82µM*	?	?
Cc1ccc(NC(=S)NNC(=O)c2ccco2)cc1	11.2µM*	?	?	-0.6%	?	1.3%
CCC(=O)N/C(N)=N/c1nc2ccccc2o1	.	1.12µM*	10.7µM*	3.98µM*	?	?
O=C(c1cc2c(ccc3ccccc32)o1)N1CCN(c2ncc(C(F)(F)F)cc2Cl)CC1	2.9%	-7.3%	2.0%	-1.4%	6.8%	-1.3%
CCOC(=O)c1ccccc1NC(=O)Cc1sc(-c2cccnc2)nc1-c1ccc(C)cc1	-15.4%	-6.6%	1.8%	-1.0%	?	-10.9%
O=C(Cc1cccs1)Nc1cccc(-c2nc3cc4ccccc4cc3[nH]2)c1	6.31µM*	1.78µM*	0.849µM*	1.58µM*	?	?
Nc1nnc(SCC(=O)c2cccc([N+](=O)[O-])c2)s1	-57.5%	1.1%	4.3%	0.2%	2.6%	-9.1%
COc1ccc(NS(=O)(=O)c2ccc3c(c2)NC(=O)C(C)S3)cc1 (stereo not given)	.	1.7%	1.5%	0.0%	?	-2.4%[9.26 µM]
OC(COc1ccc(Br)cc1)CN1CCC(Cc2ccccc2)CC1 (stereo not given)	.	-12.4%	6.9%	-2.5%	-9.3%	-2.5%
Cc1ccc(-n2cc3c(-c4cccc(Br)c4)nnc(C)c3n2)cc1	-6.4%	4.3%	2.8%	22.0%	-12.6%	3.0%
O=[N+]([O-])c1ccc(N/N=C/c2cccnc2)cc1	.	-13.2%	?	5.9%	18.5%	-6.8%
COc1ccc(COc2ccc3c(C)cc(=O)oc3c2)cc1	.	?	5.36µM*	2.24µM*	?	9.2µM*
Cc1cc(C)c2cc(C(O)c3nnnn3Cc3ccccc3)c(=O)[nH]c2c1 (stereo not given)	9.8%	-8.3%	3.4%	-2.9%	14.1%	1.3%
CCN(CC)c1ccc(C2Nc3cccc4cccc(c34)N2)cc1	.	22.9%	10.7µM*	29.1%	?	2.7%
Cc1ccc(NC(=O)c2ccc(CN3CCc4ccccc4C3)cc2)cc1	-88.4%	-15.2%	-5.8%	-19.2%	14.7%	-4.6%
N#C/C(=C\c1ccc(O)c([N+](=O)[O-])c1)c1nc2ccccc2s1	-57.8%	0.2%	13.5µM*	-1.6%	-16.4%	-8.7%
SMILES	SMN2 splice enh	Rab9 prom act	FLuc modulator	NPC1 promoter act	ELG1 repair inh	ELG1 genotoxic
COc1ccc(NC(=O)Cc2nnc(SCC(=O)Nc3ccccc3)n2C)cc1	.	5.7%	16.9µM*	2.8%	7.0%	2.5%
CCOc1ccc(C(=O)Nc2c(C(N)=O)oc3ccccc23)cc1	-1.6%	17.3%	10.7µM*	14.3%	?	1.1%
C=CCNc1nc(Nc2ccccc2F)nc(OCC)n1	11.2µM*	3.98µM*	21.3µM*	3.98µM*	?	19.0%
CN1CCN(c2ccc(NC(=O)c3ccccc3Br)cc2)CC1	?	?	?	?	?	14.6µM*
Cc1cc(C)nc(N/N=C/c2ccccc2OCc2ccc(Br)cc2)n1	12.6µM*	15.3%	?	14.2%	?	-5.3%
N#Cc1ccccc1COC(=O)CCC(=O)c1cccs1	.	3.0%	12µM*	0.5%	10.8%	4.0%
Cc1cc(=O)[nH]c(N=N/C(=N/Nc2ccccc2C)c2ccccc2)n1	-94.1%	-28.8%	-19.9%	-16.4%	?	4.1%
O=C(Nc1cccnc1)c1ccc(S(=O)(=O)c2ccc(Cl)cc2)cc1	-79.7%	-13.4%	-1.7%	-6.7%	?	-20.7%
Cc1ccc(C(=O)/C=C/Nc2cccc(O)c2)cc1	25.1µM*	?	0.379µM*	27.9%	?	4.11µM*
CC1CC(C)CN(C(=O)C2CCN(C(=O)Nc3ccccc3)CC2)C1 (stereo not given)	.	-6.0%	-2.6%	2.5%	-6.8%	1.7%
COc1cc(C(=O)NNC(=O)C2CCC2)cc(OC)c1OC	.	8.7%	.	-0.4%	-4.7%	-0.8%
COc1cccc(/C=C2\SC(N3CCC(C)CC3)=NC2=O)c1OC	.	4.0%	16.9µM*	11.8%	19.3%	9.1%
Cc1sc(NC(=O)c2ccco2)nc1-c1ccc2c(c1)CC(C)N2C(=O)C1CC1 (stereo not given)	-37.6%	12.2%	19µM*	-1.4%	14.6µM*	-31.2%
CCOc1cc(/C=C/c2ccc3cccc([N+](=O)[O-])c3n2)ccc1O	9.3%	-0.7%	?	-3.2%	-22.8%	-0.4%
CCNc1nc(Oc2ccc(OCC(=O)OC)nn2)nc(N2CCOCC2)n1	4.2%	.	-0.3%	.	.	.
COc1cc(/C=N/Nc2ccccc2)ccc1O	.	-0.5%	15.1µM*	4.2%	12.8%	?
COc1ccc(C(=O)Nc2cccc3cccnc23)cc1OC	-13.6%	-5.5%	21.3µM*	14.7%	?	1.0%
